Test results taken from PubChem BioAssay (NCATS).
Results filed as inconclusive are left out. A call without a number means that no potency is given here. The source made the active and inactive calls. The call rests on the fitted dose curve; in most records, active means well fitted inhibition curve with a large enough effect; inconclusive means small, poorly fitted or top-dose-only effect; inactive means flat fitted curve, though single readings scatter.

Assay: Confirmatory screen GU Rhodamine qHTS for Zika virus inhibitors qHTS (AID 1347157); further: nearly all actives have a fitted effect of over 70% in size
In short: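 Noncovalent NS2B hydrophilic domain/NS3 protease complex (25 nM final) in 10 mM Tris-HCl pH 8.0, 0.01% Tween 20, preincubated 15 min with compounds (up to 114 microM), then 1.5 microM Rhodamine110 substrate. Fluorescence change over 15 min fitted to 4-parameter Hill.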
Potency means the concentration at half of the fitted maximal effect.

Row | SMILES | Potency
1 | COc1cc2c(cc1-c1c(C)noc1C)ncc1[nH]c(=O)n([C@H](C)c3ccccn3)c12 | inactive
2 | O=C(O)Cn1nnc(-c2cc(N3CCC(Oc4cc(F)ccc4Br)CC3)no2)n1 | 27.8 µM (active)
